Sampled rows, rich in hits. Any-hit rate of the full collection: about 11%.
PNC assembly inh: inhibitors of perinucleolar compartment assembly; PC3M PTB-GFP, PNC prevalence imaging, 16 h; active compounds read low; activity change (PNC), negative = inhibition, % at 10 µM; 3.1% of 140,000 active;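 active means readout at or below -70, meaning at least 70% loss of cells showing the perinucleolar compartment, a nuclear body marking cancer cells; inconclusive means readout between -30 and a set limit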;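 further: plate controls were DMSO wells for no effect and camptothecin positive control wells for full effect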
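Compounds are pinned in duplicate onto adhered PC3M cells stably expressing GFP-tagged PTB and incubated 16 h at 37 C. Cells are then fixed, nuclei stained with Hoechst, and PNC-positive cells counted.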
HPGD block: inhibitors of human 15-hydroxyprostaglandin dehydrogenase (HPGD) | P15428 | purified HPGD, NADH fluorescence kinetic, PGE2 substrate | Potency, µM, without a hit: at the highest dose activity change, negative = inhibition, actives largely listed as inhibitors | 4.3% of 150,000 active | AID 894; further: potency means the concentration at half of the fitted maximal effect
Target sequence (P15428 whole entry, looked up): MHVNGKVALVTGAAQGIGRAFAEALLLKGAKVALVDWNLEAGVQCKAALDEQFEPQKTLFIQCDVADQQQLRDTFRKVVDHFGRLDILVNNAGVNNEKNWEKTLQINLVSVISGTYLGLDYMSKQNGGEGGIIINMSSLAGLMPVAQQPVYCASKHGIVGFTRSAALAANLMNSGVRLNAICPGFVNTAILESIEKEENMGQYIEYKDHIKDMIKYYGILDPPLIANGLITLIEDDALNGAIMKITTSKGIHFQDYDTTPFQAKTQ
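20 nM HPGD preincubated 15 min at room temperature with compound in 50 mM Tris-HCl pH 8, 0.01% Tween 20. Started with 1 mM NAD+ and 30 uM prostaglandin E2; NADH fluorescence (360/450 nm) read 5 times over 30-s intervals, last minus first.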
ALDH1A1 inh: inhibitors of human aldehyde dehydrogenase 1A1; P00352; Purified ALDH1A1, NADH fluorescence, propionaldehyde substrate; Potency, µM (doses to about 75.3 µM), for the others: top-dose activity, negative = inhibition, hits mostly inhibitors; 7.3% of 220,000 active; AID 1030;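 further: potency means the concentration at half of the fitted maximal effect; plate controls were no enzyme wells and a reference inhibitor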
An asterisk follows results filed as active; ? = inconclusive; nt = no result shown; ! = a repeat was not active; [ ] = remark or other dose. Unless noted, the call rests on the fitted dose curve; in most records, active means well fitted inhibition curve with a large enough effect (not every such curve was filed as active); inconclusive means small, poorly fitted or top-dose-only effect, or another doubt; inactive means no such curve, though single readings can be large or run the other way. Unless noted, on the % scale 0 is the no-effect control and ±100 the full control effect.

SMILES | PNC assembly inh | HPGD block | ALDH1A1 inh
NC(N)=Nc1ccc2[nH]c3c(c2c1)C[C@@]1(O)[C@H]2Cc4ccc(O)c5c4[C@@]1(CCN2CC1CC1)[C@H]3O5 | nt | 3.2µM* | 1.6µM*
C[C@@H]1CC[C@H]2[C@@H](C)C(=O)O[C@@H]3OC4(C)CC[C@@H]1C32OO4 (some centres undefined) | nt | -3% | 3%
CC(C)[C@H](NC(=O)[C@H](CCC(=O)O)NC(=O)[C@H](Cc1ccccc1)NC(=O)[C@H](C)NC(=O)[C@@H](N)Cc1ccc(O)cc1)C(=O)N[C@H](C(=O)NCC(N)=O)C(C)C | nt | nt | 7%
COc1ccc(CNC(=O)/C=C\c2ccc3[nH]cc(CCN(C)C)c3c2)cc1 | nt | -14% | -2%
CCCCN1C(=O)NC(=O)C2(Cc3cc(C)ccc3N(C)C2)C1=O (centres undefined) | ? | -10% | 10µM*
CN(C)[C@@H]1C(=O)C(C(N)=O)=C(O)[C@@]2(O)C(=O)C3=C(O)c4c(O)cccc4[C@@](C)(O)[C@H]3[C@H](O)[C@@H]12 | 33 | 7.1µM* | 28µM*!
CC(C)(C)[C@]1(O)C[C@@H]2OC(=O)CC23C(=O)O[C@@H]2OC(=O)[C@H](O)C231 (some centres undefined) | nt | 0% | 5%
CCn1cnc2c(Nc3cccc(Cl)c3)nc(N[C@@H]3CCCC[C@@H]3N)nc21 | nt | -10% | 2%
N[C@@H](CCP(=O)(O)O)C(=O)O | nt | -18% | -8%[13.5 µM]
CC(C)[C@@H](Br)C(=O)NCC(=O)O | nt | -3% | -1%[13.5 µM]
Oc1cccc(Cl)c1Cl | nt | -1% | 8%
CCN1CCN(S(=O)(=O)c2cnc(Cl)c(Br)c2)CC1 | -22 | 6% | 1.3µM*
O=C1NC(=O)C(=Cc2ccc(N3CCOCC3)o2)C(=O)N1 | nt | nt | 0%
CC(C)C[C@H]1C(=O)N2CCC[C@H]2[C@]2(O)O[C@](NC(=O)[C@@H]3C=C4c5cccc6[nH]c(Br)c(c56)CC4N(C)C3)(C(C)C)C(=O)N12 (some centres undefined) | 28 | -23% | ?
O[C@H]1CCCC[C@H]1N1CCC(c2ccccc2)CC1 | nt | -7% | -8%
CC1=NN(c2ccc(S(=O)(=O)O)cc2C)C(=[OH+])[C@H]1N=Nc1cc(S(=O)(=O)O)ccc1C(=O)O.O.[Cr] | nt | -16% | ?
CCCCn1c(O)c(C(CC)=Nc2ccc(OC)cc2OC)c(=O)[nH]c1=O | 41 | 16µM* | 5%
O=C(O)CNC(=O)C(CS)Cc1ccccc1 (centres undefined) | nt | -13% | -16%
Cc1ccc(-c2n[nH]c(=S)n2-c2ccccc2)cc1 | 13 | ? | ?
CCc1c(C(=O)OC)ncc2[nH]c3cc(OC)c(OC)cc3c12 | nt | -30% | ?
COP(=O)(OC)OC=C(Cl)Cl | nt | -13% | ?
CN1C(=O)C(=Cc2ccc(SC3CCCCC3)o2)C(=O)N(C)C1=O | nt | nt | 14µM*
C[C@]1(O)CC[C@H]2[C@@H]3[C@@H](O)CC4=CC(=O)CC[C@@]4(C)[C@H]3CC[C@]21C | nt | -3% | 20%[13.5 µM]
CCOP(=O)(OCC)C(c1ccccc1)N(C)C=O (centres undefined) | 3 | nt | 18µM*
O=C(Nc1ccc([As](=O)(O)O)cc1)Nc1cccc(Cl)c1Cl | nt | -8% | 3%[13.5 µM]
SMILES | PNC assembly inh | HPGD block | ALDH1A1 inh
CC(=NCCN1CCOCC1)c1c(O)n(Cc2ccccc2)c(=O)[nH]c1=O | 34 | ? | ?
CCCC(C)n1[nH]c(=O)c2c1NC(=O)CSC2c1ccc(OC)cc1 (centres undefined) | 3 | -2% | 6%
CCN(CC)S(=O)(=O)c1ccc(NN=C(C#N)C#N)cc1 | 13 | 14µM* | 2%
C[C@H]1O[C@H]1P(=O)(O)O | 15 | -17% | -8%
CCN1C(=O)NC(=O)/C(=C/c2cc(C)n(-c3sc(C)c(C)c3C#N)c2C)C1=O | ? | 8.9µM* | 0.2µM*
Cc1ccc(-n2c(C)nc3ccccc3c2=O)c(C)c1 | nt | nt | 22%
c1ccc([C@H]2CNCc3ccccc32)cc1 | nt | 0% | 0%
C[C@@]12CC[C@H]3[C@@H](CC[C@@H]4C[C@H]5S[C@H]5C[C@]43C)[C@H]1CC[C@H]2O | nt | -1% | -2%[20.9 µM]
S=C(S)N1CCCC1 | nt | 10µM* | 0.79µM*
O=c1c2ccccc2ncn1-c1ccc([N+](=O)[O-])c(C(F)(F)F)c1 | -14 | -4% | 9%
O=C1NC(=O)C(=Cc2ccccc2OCCOc2ccc([N+](=O)[O-])cc2)C(=O)N1 | nt | nt | 14µM*
Cc1ccc(OCC(=O)N2CCN(Cc3ccc4c(c3)OCO4)CC2)cc1 | nt | nt | 25µM*
CCOc1ccc(N2C(=O)NC(=O)/C(=C\c3cc(OC)c(OC)cc3[N+](=O)[O-])C2=O)cc1 | -3 | 28µM* | 11µM*
O=C1N=C(N2CCCCC2)SC1=C1CCCCC1 | 11 | 20µM* | 8.9µM*
CC[C@@]1(c2ccc(N)cc2)CCC(=O)NC1=O | nt | -11% | 2%[20.9 µM]
O=C1C=CC(=O)c2c(O)cccc21 | nt | 14µM* | 13µM*
C=CCN1C(=O)/C(=C/c2ccc(N3CCOCC3)o2)C(=O)NC1=S | 50 | 28µM* | -6%
C=C1[C@@H](C)[C@H]2[C@H](Cc3ccccc3)NC(=O)[C@]23[C@H](OC(C)=O)/C=C/[C@](C)(O)C(=O)[C@@H](C)C/C=C/[C@H]3[C@@H]1O | nt | nt | 4%
NC(Cc1cc(O)c(O)cc1O)C(=O)O (centres undefined) | nt | 4.5µM* | 11µM*
COc1cc2c(cc1O)[C@H]1Cc3ccc(OC)c(O)c3CN1CC2 | nt | -2% | 2%[20.9 µM]
CC1CN(c2ccc([N+](=O)[O-])cc2Cl)CCN1 (centres undefined) | nt | nt | 16µM*
Cc1c(OCC(F)(F)F)ccnc1CS(=O)c1nc2ccccc2[nH]1 (centres undefined) | -2 | ? | 1%
COC(=O)[C@@]1(Cc2ccccc2)[C@H]2c3cc(C(=O)N(C)C)n(C)c3C[C@H]2CN1C(=O)c1ccccc1 | nt | -3% | 3%
Cc1c(N=Nc2c(O)[nH]c(=S)[nH]c2=O)c(=O)n(-c2ccccc2)n1C | 87 | 28µM* | 22µM*
C=CC(=O)OCC(C)C | nt | -9% | 16%
SMILES | PNC assembly inh | HPGD block | ALDH1A1 inh
CCCCCCC(C)(C)c1ccc([C@@H]2C[C@H](O)CC[C@@H]2CCCO)c(O)c1 | nt | -17% | ?
Oc1cc2c(cc1O)[C@H]1c3ccccc3CN[C@H]1CC2 | nt | 8.9µM* | ?
C=C1C/C(=C/C)C(=O)O[C@@H]2CCN3CC=C(COC(=O)[C@]1(C)O)[C@@H]23 | nt | 0% | 0%
COc1cc2c(cc1OC)[C@@]13CCN4C=C5CCO[C@H]6CC(=O)N2[C@@H]1C6[C@H]5C[C@H]43 (some centres undefined) | nt | -9% | 11%[13.5 µM]
Nc1ccc2c3c(cccc13)CC2 | -12 | ? | ?
C[C@H](CCC(=O)O)C[C@H](C)C[C@H](C)C(=O)/C=C(\O)[C@H](C)C[C@H](C)C/C=C/[C@@H](C)[C@@H](O)[C@@H](C)[C@@H](O)C[C@@H]1CC[C@@](C)(C2CC[C@@](C)([C@@H](C)O)O2)O1 (some centres undefined) | nt | -2% | ?
CN(C(=O)Cc1ccc(Cl)c(Cl)c1)[C@H](CN1CCCC1)c1ccccc1 | nt | -7% | -1%
CC1CC(Cl)CCC1C(=O)OC(C)(C)C (centres undefined) | nt | -4% | 13%
CN(C)C=C1C(=O)N(C2CCCCC2)C(=O)N(C2CCCCC2)C1=O | 29 | -8% | -13%
CN1C(=O)CCS(=O)(=O)C1c1ccc(Cl)cc1 (centres undefined) | nt | 6% | -4%
CCC(=O)c1cc(F)c(N2CCN(CC)CC2)cc1C | 50 | -8% | 20µM*
C=CC(=O)OC | nt | 1% | 13%
CC(=NCC1CCCO1)c1c(O)n(-c2ccc(C)cc2)c(=O)[nH]c1=O (centres undefined) | -14 | -1% | 2%

Compound activity deposited in PubChem by National Center for Advancing Translational Sciences (NCATS).
